Results published in PubChem BioAssay AID624093 (National Center for Advancing Translational Sciences (NCATS), 2012).
Records with an inconclusive call do not appear. Active and inactive are the calls of the source. The call rests on the fitted dose curve; in most records, active means well fitted inhibition curve with a large enough effect; inconclusive means small, poorly fitted or top-dose-only effect; inactive means flat fitted curve, though single readings scatter.

Molecular target: Dual specificity tyrosine-phosphorylation-regulated kinase 1A (Homo sapiens) (UniProt Q13627)
Test: Confirmation Assay for Inhibitors of Dyrk1a (Kinase-Glo Assay): KU probe
Details: Kinase-Glo ATP luminescence; series mostly up to 76.9 µM
How it was run: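 Luminescent Kinase-Glo read-out of ATP left after a 2 h room-temperature reaction of 5nM Dyrk1A with 2uM ATP and 8uM DYRKtide. Buffer: 25mM Tris-HCl pH 7.5, 10mM MgCl2, 0.5mM EGTA, 5mM cysteine, 0.01% Triton X-100.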

Potency, active:
c1coc(CNc2ncnc3ccc(-c4ccc5c(c4)OCO5)cc23)c1 104 nM
c1ccc(CNc2ccnc(-c3ccc4c(c3)OCO4)n2)cc1 26000 nM
CC(C)(C)CNc1ncnc2ccc(-c3ccc(C(=O)O)o3)cc12 2320 nM
c1cncc(CNc2nccc(-c3ccc4cn[nH]c4c3)n2)c1 207 nM
c1cncc(CNc2ncncc2-c2ccc3c(c2)OCO3)c1 26000 nM
c1cncc(CNc2ccnc(-c3ccc4[nH]ncc4c3)n2)c1 654 nM
c1nc(NC[C@@H]2CCCO2)c2cc(-c3ccc4c(c3)OCO4)ccc2n1 130 nM
CCCNc1ncnc2ccc(-c3ccc4c(c3)OCO4)cc12 116 nM
Clc1cc(CNc2ccnc(-c3ccc4c(c3)OCO4)n2)ccn1 23200 nM
Clc1ccc(CNc2ncncc2-c2ccc3c(c2)OCO3)cc1 26000 nM
Cc1csc(CN(C)c2ncnc3ccc(-c4ccc5c(c4)OCO5)cc23)n1 23.2 nM
FC(F)(F)c1cc(Br)cc(Nc2nccc(-c3ccc4c(c3)OCO4)n2)c1 519 nM
CCNC(=O)c1ccc(-c2ccc3ncnc(NCC4CCCO4)c3c2)o1 (stereo not drawn) 2600 nM
c1nc(NCC2CCCC2)c2cc(-c3ccc4c(c3)OCO4)ccc2n1 65.4 nM
Cc1csc(CNc2ncnc3ccc(-c4ccc(C(=O)O)o4)cc23)n1 23200 nM
c1nc(NCCC2CCCO2)c2cc(-c3ccc4c(c3)OCO4)ccc2n1 (stereo not drawn) 164 nM
Brc1ccc(CNc2nccc(-c3ccc4c(c3)OCO4)n2)cc1Br 823 nM

Potency, inactive:
COc1ccc(CNc2ccnc(-c3ccc(N(C)C)cc3)n2)cc1
COc1ccc(-c2nccc(NCc3ccc(C)cc3)n2)cc1
COc1ccc(-c2nccc(NCc3ccc(Cl)c(Cl)c3)n2)cc1
Clc1ccc(CNc2ccnc(-c3ccc4c(c3)OCO4)n2)cc1Cl
Cc1noc(C)c1-c1nccc(NCc2ccc(Cl)c(Cl)c2)n1
O=C(Nc1ccnc(-c2ccc3c(c2)OCO3)n1)c1ccncn1
